Screening results from PubChem.
HCMV antiviral = inhibitors of human cytomegalovirus; HFF cells, HCMV-luciferase reporter, 72 h; active compounds read low; activity change, negative = inhibition, % at 57.5 µM; 4.5% of 410,000 active; in the data active means activity change below about -60%; inconclusive means no clear call, values can overlap the other calls; inactive means above about -39%
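Compounds were evaluated in HFFs infected with an HCMV luciferase reporter virus (MOI 1 PFU/cell). Luciferase in lysates collected 72 h post infection served as the replication measure.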
HCV inhibitor = blocks hepatitis C virus; Huh7.5.1 HCVcc-Cre infection, luciferase reporter, 44 h; Potency, µM (titrated, usually from 41.8 µM), most hits filed as inhibitors; 3.4% of 340,000 active; AID 651820; active means well fitted inhibition curve with a large enough effect; inconclusive means small, poorly fitted or top-dose-only effect, or another doubt; inactive means no such curve, though single readings can be large or run the other way
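Cells (1,000/well) were plated 4 h before compound, then infected with HCVcc-Cre virus (~0.5 moi). After 44 h further culture, infection was read as luciferase luminescence following a 15 min substrate incubation at room temperature.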
FMDV antiviral = blocks foot and mouth disease virus; 1.2% of 410,000 active; Potency, µM (titrated, usually from 57.9 µM), hits mostly inhibitors; FMDV antiviral cell-based qHTS; calls by dose curve; tested in HEK293T cells; further: read-out not given here; nearly all actives have a fitted effect of over 45% in size
Marburg entry inh = Marburg virus entry inhibition; Marburg virus pseudotyped entry inhibition, cell reporter; Potency, µM (doses to about 37.8 µM), usual class: inhibitors; 1.8% of 300,000 active; AID 540276; calls by dose curve; tested in HEK293 cells
LASV entry inh = inhibitors of Lassa virus binding or cell entry; Lassa virus pseudotype entry inhibition, cell reporter; Potency, µM (doses to about 37.9 µM), usual class: inhibitors; 1.2% of 300,000 active; AID 540256; calls by dose curve; tested in HEK293 cells; further: nearly all actives have a fitted effect of over 50% in size
Of the large screens only hits and unclear results are named; the others gave an inactive call; ! = not confirmed by another sample. The list is not random: actives were taken first. Their share in the collection is about 7.9%.

COc1ccccc1C(CNC(=S)NCc1ccccc1)N1CCCC1 (configuration not stated)	HCMV antiviral -72, Marburg entry inh 5.6µM
COc1cc2cc(Br)cc(Br)c2nc1C	HCV inhibitor 11.2µM
COc1ccc(N2CCN(c3nc4cc(C)ccc4cc3C=O)CC2)cc1	HCV inhibitor 11µM
COC(=O)c1cc(OC)c(OC)cc1NC(=O)c1csc(C)c1	HCMV antiviral -67
O=C(CNC(=O)c1cccc(F)c1)N/N=C/c1cc(Br)ccc1OC(=O)/C=C/c1ccco1	HCMV antiviral -101, HCV inhibitor 7.9µM, Marburg entry inh 18µM, LASV entry inh inconclusive
O=C(O)CC(CNS(=O)(=O)c1ccccc1)c1ccccc1 (configuration not stated)	HCMV antiviral -75, HCV inhibitor inconclusive (no result: LASV entry inh)
Cc1c(OCC(=O)NCc2ccccn2)ccc2c(-c3ccccc3)cc(=O)oc12	none (no result: Marburg entry inh, LASV entry inh)
CSCCC1NC(=O)C(C(C)=NNC(N)=O)=C1O (configuration not stated)	none
O=C(Cn1cc(C(F)(F)F)ccc1=O)N1CCCc2ccccc21	LASV entry inh inconclusive
N=c1c2c(-c3ccccc3)c(-c3ccccc3)oc2ncn1CCCN1CCOCC1	HCV inhibitor inconclusive, FMDV antiviral inconclusive, Marburg entry inh 8.2µM, LASV entry inh inconclusive
O=C1Nc2ccccc2N(O)N1c1ccc(Cl)cc1	none
COc1cccc(NC(=S)NC(=O)/C=C/c2ccc(F)cc2)c1	none (no result: Marburg entry inh, LASV entry inh)
CC(=O)Nc1cccc(C(=O)/C=C/c2ccc(C)cc2)c1	HCV inhibitor 12.6µM, FMDV antiviral inconclusive, Marburg entry inh inconclusive, LASV entry inh inconclusive
O=C(NC(=S)Nc1ccccc1N1CCCC1)c1ccc([N+](=O)[O-])cc1	HCMV antiviral inconclusive, HCV inhibitor inconclusive
COc1ccc(C(=O)C(CCC(CNC(C)(C)C)C(=O)c2ccc(OC)cc2)CNC(C)(C)C)cc1 (configuration not stated)	HCMV antiviral -98.2, HCV inhibitor inconclusive, FMDV antiviral inconclusive, Marburg entry inh 2.06µM, LASV entry inh 3.98µM
O=C(NCc1ccccc1)[C@H]1[C@H](CO)[C@H]2Cn3c(cccc3=O)[C@H]2N1Cc1ccccc1F	none (no result: HCV inhibitor, FMDV antiviral, Marburg entry inh, LASV entry inh)
Cc1c(C(=O)NC2CCCCC2C)oc2ccccc12 (configuration not stated)	none
COC(=O)[C@@H]1[C@@H](CO)[C@@H]2Cn3c(ccc(Br)c3=O)[C@@H]2N1CC1CCCC1	none (no result: HCV inhibitor, FMDV antiviral, Marburg entry inh, LASV entry inh)
CC(=NCc1ccc2c(c1)OCO2)c1c(O)n(C)c(=O)n(C)c1=O	none
O=C(Nc1ccccc1)Nc1ccc2nnsc2c1	none
COCCn1c(=O)c(CCc2ccccc2)nc2cnc(Oc3ccccc3)nc21	none (no result: HCMV antiviral, HCV inhibitor, Marburg entry inh, LASV entry inh)
CCn1c(O)c(/C=N/NC(=O)c2ccccc2)c(=O)[nH]c1=S	HCMV antiviral -63.4 (no result: Marburg entry inh, LASV entry inh)
COC(=O)c1ccc(CN2CCC(Oc3cccc(C(=O)N4CCOCC4)c3)CC2)cc1	HCV inhibitor inconclusive, FMDV antiviral inconclusive (no result: Marburg entry inh, LASV entry inh)
CCc1nc2ccc(C(=O)NCCOc3ccc(OC)cc3)cn2c1N(C=O)Cc1ccc(OC)cc1	none (no result: HCV inhibitor, Marburg entry inh, LASV entry inh)
Cc1ccc(-n2c(=O)c3c(cnn3C)n(Cc3ccc(Cl)cc3)c2=O)cc1	none (no result: HCV inhibitor)
O=C(O)c1ccc(NC2=C/C(=N/S(=O)(=O)c3ccccc3)c3ccccc3C2=O)cc1	HCMV antiviral -101, HCV inhibitor 6.3µM, FMDV antiviral 11µM, Marburg entry inh 4µM, LASV entry inh 7.1µM
COC(=O)c1sccc1S(=O)(=O)N1CCC(n2c(CC3CCCC3)nc3cccnc32)CC1	none (no result: HCMV antiviral, HCV inhibitor, Marburg entry inh, LASV entry inh)
Cn1c(=O)[nH]c(=O)c2c1nc(NN)n2CCOc1ccccc1	none
CCn1c(=O)c(-c2ccccc2)c(O)c2ccccc21	none
C=CCn1cc(C(=O)N2CCc3ccccc3C2)c(=O)c2cc(S(=O)(=O)N(CC)CC)ccc21	HCMV antiviral -67, LASV entry inh inconclusive
COc1ccc(N(Cc2ccccc2)S(=O)(=O)c2cccc(C(=O)NCC3CCCO3)c2)cc1 (configuration not stated)	HCV inhibitor inconclusive, LASV entry inh 3.2µM
O=C1c2[nH]nc(-c3ccccc3O)c2C(c2ccc(Cl)cc2)N1CCc1ccccc1 (configuration not stated)	HCMV antiviral -95, FMDV antiviral inconclusive, Marburg entry inh inconclusive, LASV entry inh inconclusive (no result: HCV inhibitor)
CC1CN(CC(O)COC(c2ccc(Cl)cc2)c2ccc(Cl)cc2)CC(C)O1 (configuration not stated)	HCV inhibitor 10µM, FMDV antiviral inconclusive, Marburg entry inh inconclusive
OCc1ccccc1O[C@@H]1O[C@H](CO)[C@@H](O)[C@H](O)[C@H]1O	none (no result: HCMV antiviral, Marburg entry inh, LASV entry inh)
O=S(=O)(Nc1ccc(Cc2ccncc2)cc1)c1ccc(Br)cc1	HCMV antiviral -63, HCV inhibitor 10µM, Marburg entry inh inconclusive, LASV entry inh inconclusive
